Reference: the supplement of paper PMC8728848
Only a selection was taken, and the strongest signals are over-represented in it overall.

What was measured:
Experiment in all cases: glycan array binding signal (z-score within array); higher = stronger binding
Conditions in all cases: glycan notation: IUPAC condensed, linker removed; mutation: E227G
[1] = molecular target: Fuc(a1-2)Gal(b1-3)GalNAc(a1-3)[Fuc(a1-2)]Gal(b1-4)Glc
How it was run: (§1)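 Glycan array data came from 3228 arrays in the Consortium for Functional Glycomics database, and only arrays with an available protein sequence were kept. Glycan names were put into IUPAC-condensed notation, and columns mapping to the same glycan were averaged. The binding signal is a within-array Z-score, averaged across arrays of one protein sequence run at different concentrations or buffers and across linkers. A negative Z-score can be read as non-binding.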

[2] = molecular target: Fuc(a1-2)Gal(b1-3)GlcNAc(b1-3)[Gal(b1-4)GlcNAc(b1-6)]Gal(b1-4)Glc
How it was run: as §1

[3] = molecular target: Fuc(a1-2)Gal(b1-3)[Fuc(a1-4)]GlcNAc(b1-2)Man(a1-3)[Fuc(a1-2)Gal(b1-3)[Fuc(a1-4)]GlcNAc(b1-2)Man(a1-3)]Man(b1-4)GlcNAc(b1-4)GlcNAc
How it was run: as §1

Fuc(a1-2)Gal(b1-4)Glc = molecular target: Fuc(a1-2)Gal(b1-4)Glc
How it was run: as §1

[4] = molecular target: Fuc(a1-2)Gal(b1-4)GlcNAc(b1-2)Man
How it was run: as §1

[5] = molecular target: Fuc(a1-2)Gal(b1-4)[Fuc(a1-3)]GlcNAc(b1-2)Man(a1-3)[Fuc(a1-2)Gal(b1-4)[Fuc(a1-3)]GlcNAc(b1-2)Man(a1-6)]Man(b1-4)GlcNAc(b1-4)[Fuc(a1-6)]GlcNAc
How it was run: as §1

[6] = molecular target: Fuc(a1-2)Gal(b1-4)[Fuc(a1-3)]GlcNAc(b1-3)GalNAc
How it was run: as §1

Fuc(a1-2)[Gal(a1-3)]Gal = molecular target: Fuc(a1-2)[Gal(a1-3)]Gal
How it was run: as §1

[7] = molecular target: Fuc(a1-2)[Gal(a1-3)]Gal(b1-4)GlcNAc(b1-2)Man(a1-3)[Fuc(a1-2)[Gal(a1-3)]Gal(b1-4)GlcNAc(b1-2)Man(a1-6)]Man(b1-4)GlcNAc(b1-4)[Fuc(a1-6)]GlcNAc
How it was run: as §1

[8] = molecular target: Fuc(a1-2)[Gal(a1-3)]Gal(b1-4)GlcNAc(b1-3)[Fuc(a1-2)[Gal(a1-3)]Gal(b1-4)GlcNAc(b1-6)]GalNAc
How it was run: as §1

[9] = molecular target: Fuc(a1-2)[GalNAc(a1-3)]Gal(b1-3)GalNAc(b1-3)Gal(a1-4)Gal(b1-4)Glc
How it was run: as §1

[10] = molecular target: Gal(a1-3)Gal(b1-3)GlcNAc(b1-2)Man(a1-3)[Gal(a1-3)Gal(b1-3)GlcNAc(b1-2)Man(a1-6)]Man(b1-4)GlcNAc(b1-4)GlcNAc
How it was run: as §1

[11] = molecular target: Gal(a1-4)Gal(b1-3)GlcNAc(b1-2)Man(a1-3)[Gal(a1-4)Gal(b1-3)GlcNAc(b1-2)Man(a1-6)]Man(b1-4)GlcNAc(b1-4)GlcNAc
How it was run: as §1

Gal(b1-2)Gal = molecular target: Gal(b1-2)Gal
How it was run: as §1

Gal(b1-3)Gal(b1-4)GlcNAc = molecular target: Gal(b1-3)Gal(b1-4)GlcNAc
How it was run: as §1

Gal(b1-3)GalNAc = molecular target: Gal(b1-3)GalNAc
How it was run: as §1

[12] = molecular target: Gal(b1-3)GalNAc(b1-4)Gal(b1-4)Glc
How it was run: as §1

[13] = molecular target: Gal(b1-3)GlcNAc(b1-2)Man(a1-3)[Gal(b1-3)GlcNAc(b1-2)Man(a1-6)]Man(b1-4)GlcNAc(b1-4)GlcNAc
How it was run: as §1

[14] = molecular target: Gal(b1-3)GlcNAc(b1-3)GalNAc
How it was run: as §1

[15] = molecular target: Gal(b1-3)GlcNAc(b1-6)Gal(b1-4)GlcNAc
How it was run: as §1

Gal(b1-3)GlcNAc6S = molecular target: Gal(b1-3)GlcNAc6S
How it was run: as §1

[16] = molecular target: Gal(b1-3)[Fuc(a1-4)]GlcNAc
How it was run: as §1

[17] = molecular target: Gal(b1-3)[Neu5Ac(a2-6)]GalNAc
How it was run: as §1

Gal(b1-4)Glc6S = molecular target: Gal(b1-4)Glc6S
How it was run: as §1

[18] = molecular target: Gal(b1-4)GlcNAc(b1-2)Man(a1-6)Man(b1-4)GlcNAc(b1-4)GlcNAc
How it was run: as §1

[19] = molecular target: Gal(b1-4)GlcNAc(b1-3)Gal(b1-4)GlcNAc(b1-2)Man(a1-3)[Gal(b1-4)GlcNAc(b1-3)Gal(b1-4)GlcNAc(b1-2)Man(a1-6)]Man(b1-4)GlcNAc(b1-4)[Fuc(a1-6)]GlcNAc
How it was run: as §1

[20] = molecular target: Gal(b1-4)GlcNAc(b1-3)Gal(b1-4)GlcNAc(b1-3)Gal(b1-4)GlcNAc(b1-3)Gal(b1-4)GlcNAc(b1-2)Man(a1-3)[Gal(b1-4)GlcNAc(b1-3)Gal(b1-4)GlcNAc(b1-3)Gal(b1-4)GlcNAc(b1-3)Gal(b1-4)GlcNAc(b1-2)Man(a1-6)]Man(b1-4)GlcNAc(b1-4)GlcNAc
How it was run: as §1

Gal3S6S(b1-4)GlcNAc6S = molecular target: Gal3S6S(b1-4)GlcNAc6S
How it was run: as §1

Gal6S(b1-3)GlcNAc = molecular target: Gal6S(b1-3)GlcNAc
How it was run: as §1

Gal6S(b1-3)GlcNAc6S = molecular target: Gal6S(b1-3)GlcNAc6S
How it was run: as §1

Gal6S(b1-4)Glc6S = molecular target: Gal6S(b1-4)Glc6S
How it was run: as §1

Gal6S(b1-4)GlcNAc6S = molecular target: Gal6S(b1-4)GlcNAc6S
How it was run: as §1

[21] = molecular target: GalNAc(b1-4)GlcNAc(b1-2)Man(a1-3)[GalNAc(b1-4)GlcNAc(b1-2)Man(a1-6)]Man(b1-4)GlcNAc(b1-4)GlcNAc
How it was run: as §1

GalNAc(b1-6)GalNAc = molecular target: GalNAc(b1-6)GalNAc
How it was run: as §1

B1: Epa1-NP-mutant-E227G (Candida glabrata), Q6VBJ0 (protein)
chain: MILNPALFLNKCVCIYTTLILLLLTNGGYATSSNDISLASKDPTTFPLGCSPDITTPKKGLSMELYSYDFRKKGSYPCWDAAYLDPNYPRTGYKSHRLLAKVDGVTGNINFYYHATKGCTPQLGHLPASYNYPKPLTMTNFTMLLYGYFRPKVTGFHTFTISADDLLFVNFGAGNAFDCCRRDSSADHFGNYQAYAIWGSKTAKDELTVHLDAGVYYPIRLFYNNRGYDGALSFTFKTESNENTVSDFSEYFFSLDDTEEGCPGLISYDSSCASVKTSKIIGIDYHTETPNENLVPITKTIYHLGIPCTGTTTTPLCGSGFYDPLANKCVTINTSSTSSVTKTTSHTTSKEVSFHSSISSQKTLIPKSIPSPYGPIKSQSIPTEMETSSEISSSEYAFSDVISTPSHSPYTKKHSSLNSSSYTSTVIHSLTSYSISQGIFSTSLSEQNITSKSSTDKFSTATSMSNNITQSSIIISQFSTNNENYTTTSMHTSSDKISTETLNNSISTTTSILFSNSSTILKNNTTIISSDKDTHYHPVNPTIVCSTNKTEIICASITQPSISNSNNHWSSSVLKFNSTTVRSTLPSSAGSNETSINVPFSSSTESNTSTSSTSTSNSKMVRSTLPSSAGSNETSISVPFSSSTESNTSTSSTSTSNSKMVRSTLPSSAGSNETSINVPFSSSTESNTSTSSTSTSNSKTVRSTPFSSAGIIMTSLSQRNNKSASSYASSNSKCYNTADSCRKVHSTPSYLLTSSYTSEGVDYDCSLVSTKLKINDTNCVNNKHTTKSCLKTSVTTTIPTLEIKTARKSSSNTIGLHSYPTSSPNKSISSAPIIGYISSFKTIKTASPSYQTSDLTTITTITSLNNPGSTAVENTHESNDKSRKTSSNDISSKHSVIKETKDAVESSNKSHQTNTLKCSSIIIASSSHNSYESLGGTTLTLTLSKVYSPQNNDTLPFLEISEVNPSRTVLPESSKMMQYLTSTEERNKTARNTIATNIVSISTFHFEGEGNAIRMGYTQLLLMLIGIIVMNIGT
[1]
  glycan array binding signal (z-score): -0.144
[2]
  glycan array binding signal (z-score): -0.113
[3]
  glycan array binding signal (z-score): -0.037
Fuc(a1-2)Gal(b1-4)Glc
  glycan array binding signal (z-score): -0.104
[4]
  glycan array binding signal (z-score): -0.202
[5]
  glycan array binding signal (z-score): -0.014
[6]
  glycan array binding signal (z-score): 0.012
Fuc(a1-2)[Gal(a1-3)]Gal
  glycan array binding signal (z-score): -0.147
[7]
  glycan array binding signal (z-score): -0.133
[8]
  glycan array binding signal (z-score): -0.138
[9]
  glycan array binding signal (z-score): -0.175
[10]
  glycan array binding signal (z-score): 0.258
[11]
  glycan array binding signal (z-score): -0.089
Gal(b1-2)Gal
  glycan array binding signal (z-score): -0.17
Gal(b1-3)Gal(b1-4)GlcNAc
  glycan array binding signal (z-score): 1.84
Gal(b1-3)GalNAc
  glycan array binding signal (z-score): 1.39
[12]
  glycan array binding signal (z-score): 4.13
[13]
  glycan array binding signal (z-score): 1.06
[14]
  glycan array binding signal (z-score): -0.236
[15]
  glycan array binding signal (z-score): 4.84
Gal(b1-3)GlcNAc6S
  glycan array binding signal (z-score): 2.52
[16]
  glycan array binding signal (z-score): -0.184
[17]
  glycan array binding signal (z-score): 1.35
Gal(b1-4)Glc6S
  glycan array binding signal (z-score): 7.04
[18]
  glycan array binding signal (z-score): -0.117
[19]
  glycan array binding signal (z-score): 0.016
[20]
  glycan array binding signal (z-score): -0.21
Gal3S6S(b1-4)GlcNAc6S
  glycan array binding signal (z-score): 0.516
Gal6S(b1-3)GlcNAc
  glycan array binding signal (z-score): 0.07
Gal6S(b1-3)GlcNAc6S
  glycan array binding signal (z-score): 3.58
Gal6S(b1-4)Glc6S
  glycan array binding signal (z-score): 13
Gal6S(b1-4)GlcNAc6S
  glycan array binding signal (z-score): 12.7
[21]
  glycan array binding signal (z-score): -0.164
GalNAc(b1-6)GalNAc
  glycan array binding signal (z-score): -0.146
